# ± gives the standard deviation of the averaged measurements.
# What was measured:
# DLD1 [1] = assay: cell viability (CellTiter-Glo) relative to plate median (fraction of plate median); higher = more viable cells; settings: 5 µM; treatment time 24 h; reporter: 7TFP
# In short: (§1)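 Library compounds, at a final 5 µM, stayed on reporter cells for 24 h. The cells were colorectal cancer lines stably transduced with lentiviral TCF/Wnt firefly luciferase reporters, seeded in 384-well plates 24 h before dosing. Firefly luciferase or CellTiterGlo luminescence from parallel plates was normalised to the plate median in webcellHTS2 (additive, no log transformation), and two independent replicates were averaged.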
# HCT116 = assay: as above; settings: 5 µM; treatment time 24 h; reporter: TCF4/Wnt
# In short: as §1
# SW480 [2] = assay: as above; settings: 5 µM; treatment time 24 h; reporter: 7TFP
# In short: as §1
# DLD1 [3] = assay: TCF/Wnt firefly luciferase reporter signal relative to plate median (fraction of plate median); higher = higher Wnt reporter signal; settings: 5 µM; treatment time 24 h; reporter: 7TFP
# In short: as §1
# SW480 [4] = assay: as above; settings: 5 µM; treatment time 24 h; reporter: 7TFP
# In short: as §1
SMILES,cell viability (DLD1 [1]),cell viability (HCT116),cell viability (SW480 [2]),TCF/Wnt firefly luciferase reporter signal (DLD1 [3]),TCF/Wnt firefly luciferase reporter signal (SW480 [4])
COc1ccc(-c2cc(=O)c3c(O)c(OC)c(OC)c(OC)c3o2)cc1,1.01 ± 0.032,1.04 ± 0.072,1.02 ± 0.055,0.953 ± 0.062,1.01 ± 0.021
CCCC(=O)O[C@]1(C(=O)CO)CC[C@H]2[C@@H]3CCC4=CC(=O)CC[C@]4(C)[C@H]3[C@@H](O)C[C@@]21C,0.965 ± 0.03,0.958 ± 0.16,1.02,0.895 ± 0.016,0.956 ± 0.0057
COc1cc(N)c(Cl)cc1C(=O)NC1CCN(Cc2ccccc2)CC1,0.971 ± 0.026,0.883 ± 0.041,0.975 ± 0.0071,0.8815 ± 0.0021,0.998 ± 0.017
O=C(OCC(O)CO)c1ccccc1Nc1ccnc2cc(Cl)ccc12 (stereo not given),0.984 ± 0.037,1.015 ± 0.0071,1.02 ± 0.021,0.954 ± 0.15,0.922 ± 0.044
CC1(C)O[C@H]2CC(=O)OC[C@]23[C@H]2CC[C@@]4(C)[C@H](c5ccoc5)OC(=O)[C@H]5O[C@]54[C@]2(C)C(=O)C[C@@H]13,1.01 ± 0.045,1.07 ± 0.064,1.05 ± 0.05,0.944 ± 0.03,0.98 ± 0.099
CCCCOC(=O)c1ccc(N)cc1,1.02 ± 0.054,0.942 ± 0.023,0.961 ± 0.021,0.936 ± 0.027,1.03 ± 0.083
COc1c2c(c(O)c3c4c(c(C)cc13)[C@@H]1O[C@@]3(C(OC)OC)O[C@@H]1[C@@](O[C@H]1CC(O)[C@@](O)(C(C)=O)C(C)O1)(O4)[C@@]3(O)Cn1cnc3nc(N)[nH]c(=O)c31)C(=O)C(O)CC2O[C@H]1CC(C)(O)[C@H](OC(C)=O)C(C)O1 (stereo not given in full) [Gutingimycin],0.932 ± 0.022,0.966 ± 0.0057,0.946 ± 0.059,0.87 ± 0.14,0.898 ± 0.07
CC(C(=O)O)c1ccc(C(=O)c2cccs2)cc1 (stereo not given),1.01 ± 0.021,1.025 ± 0.0071,1.02 ± 0.014,0.996 ± 0.021,0.999 ± 0.072
CC(O)(P(=O)(O)O)P(=O)(O)O,0.949 ± 0.073,0.943 ± 0.032,0.956 ± 0.037,1 ± 0.13,0.968 ± 0.06
CC(C)c1c(C(=O)Nc2ccccc2)c(-c2ccccc2)c(-c2ccc(F)cc2)n1CC[C@@H](O)C[C@@H](O)CC(=O)O,0.9915 ± 0.0092,1 ± 0.069,1.01 ± 0.076,0.966 ± 0.09,0.909 ± 0.013
COc1c(O)cc2c(c1O)[C@@H]1O[C@H](CO)[C@@H](O)[C@H](O)[C@H]1OC2=O,0.966 ± 0.049,0.912 ± 0.039,1.02 ± 0.04,0.981 ± 0.14,1.09 ± 0.092
Cc1ccccc1C(OCCN(C)C)c1ccccc1 (stereo not given),1.07 ± 0.13,0.894 ± 0.15,1.01 ± 0.039,1.085 ± 0.0071,1.12 ± 0.085
NS(=O)(=O)c1cc2c(cc1C(F)(F)F)NC(Cc1ccccc1)NS2(=O)=O (stereo not given),0.992 ± 0.04,0.969 ± 0.058,0.9875 ± 0.0035,0.836 ± 0.075,0.885 ± 0.064
O=c1ccc2ccc(O)cc2o1,0.995 ± 0.036,0.972 ± 0.014,1.03 ± 0.028,0.936 ± 0.13,0.935 ± 0.042
COc1cc(OC)c2c(OC)c(-c3ccc4c(c3)OCO4)c(=O)oc2c1,1.04,1.08 ± 0.05,1.01 ± 0.061,0.804 ± 0.36,0.867 ± 0.34

# Source: the supplement of paper PMC6522484
